In PubChem BioAssay (NCI):
The panel holds about 83,000 compounds, 20% with a hit somewhere; the sample as a whole holds those more often.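 Assay: single dose, 48 h. Readout: percent growth (0 = no net growth; negative = cell death). Active: <10.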 Values without a mark were called inactive. The source made the active and inactive calls.

These molecules were tested on SW-620 colon (assay: NCI-60 one-dose screen, 48 h (100 = growth as untreated, 0 = no growth, -100 = all killed)). Details: 10 µM.
For S=c1sc2ccccc2n1CN1CCCCC1, the growth was 90%. Molecule Cc1cc(N)c(S(=O)(=O)O)c(N)c1 has a growth of 90.8%. COc1ccccc1NC(=O)C1=C(C)NC(C)=C(C(=O)Nc2ccccc2OC)C1c1cccc([N+](=O)[O-])c1 was tested, and the growth was 88%. For C=CCNc1nnc(C)s1, the growth was 107%. COC(=O)C(C)Oc1ccc(OC#N)cc1 (centres undefined) gave a growth of 95.6%. CCc1nn(Cc2ccccc2)c2nc(C)c(CCc3ccccc3)c(Cl)c12 showed a growth of 99.2%. c1c(-c2cc(C3CC3)[nH]n2)n[nH]c1C1CC1 showed a growth of 102%. For O=C(CCNNC(=O)c1ccncc1)NCc1ccccc1, the growth was 96%. Work on CC(=O)Nc1cccc(Cl)c1C yielded a growth of 101%. Work on CC(=O)C1CCCCC1 yielded a growth of 100%. For CCOC(=O)/C(C#N)=C/c1cccc(C)c1, the growth was 103%. With CN(C)c1ccc2oc(=O)c3ccccc3c2c1 the growth was 85.2%. O=C(OCC(O)C1OC(c2ccccc2)OC(COC(=O)c2ccccc2)C1O)c1ccccc1 (centres undefined) gave a growth of 109%. O=C(O)c1ccc(S(=O)(=O)O)cc1 showed a growth of 104%. OC1CCCc2ccccc21 (centres undefined) gave a growth of 107%. CCCCCCCCCCCCCC(=O)Oc1ccc[nH]c1=O showed a growth of 101%. COC(=O)Nc1nc2ccc(C(=O)c3ccc(F)cc3)cc2[nH]1 was tested, and the growth was 24.8%. With Nc1ccccc1SC(CC(=O)c1ccccc1)c1c(Cl)cccc1Cl (centres undefined) the growth was 10.2%. For CC1=CC(=O)c2ccccc2C1=O, the growth was 106%. Work on O=C(Nc1ccccc1)OCCc1ccccc1 yielded a growth of 106%. COc1ccccc1N1CCN(C(=S)Nc2ccccc2)CC1 was tested, and the growth was 103%. With CCCNC(=O)c1ccc(S(N)(=O)=O)cc1 the growth was 94.5%. With COC(=O)CCCCC1=CCC2C(=O)C=C(O)C2C1 (centres undefined) the growth was 106%. In the case of CCOC(=O)CCCS(C)(=O)=O, the growth is reported as 105%. With Nc1ccc(NC(=O)c2cccc(N)c2)cc1 the growth was 102%. CCN(CC)CCNc1ccc(CO)c2sc3ccccc3c(=O)c12 gave a growth of 29.5%. With CCOC(=O)c1cc(/C=C/c2ccc(Cl)cc2Cl)on1 the growth was -13.6% (active). With O=[N+]([O-])c1ccccc1S(=O)c1ccccc1[N+](=O)[O-] the growth was 44.6%. For COc1cccc(Sc2ccc([N+](=O)[O-])c3no[n+]([O-])c23)c1, the growth was -0.655% (active). O=C(NC1CCCCC1)OCc1c(COC(=O)NC2CCCCC2)c(-c2ccc(Cl)c(Cl)c2)n2c1CCC2 was tested, and the growth was 32.6%. Molecule O=C1OC(=O)C2C1C1(Cl)C(Cl)=C(Cl)C2(Cl)C2C(=O)OC(=O)C21 (centres undefined) has a growth of 113%. In the case of c1ccc(Cc2ccccc2)cc1, the growth is reported as 106%. For COc1ccc2c(NCCCCCCCCNc3c4ccccc4nc4cc(OC)ccc34)c3ccccc3nc2c1, the growth was -100% (active). Molecule CCCC(=O)c1cc(C)ccc1OC has a growth of 114%.
